Assay [1] can be described thus: Cell Viability - LYMP1-002 - Assay at 40 hr (AID 994). Also: potency is read from the fitted curve at half-maximal effect; nearly all actives have a fitted effect of over 60% in size. The conditions noted are these: LYMP1-002 lymphoblastoid cell viability. In short, it runs like this: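 Cells are plated at 2500 per well and rested 5 hr at 37 C. Compounds are added and incubated 40 hr at 37 C. CellTiter-Glo reagent is added for 30 min at room temperature before luminescence is read.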
Assay [2] addresses Estrogen receptor (Homo sapiens) (UniProt P03372). Nature of the assay: qHTS assay for small molecule antagonists of estrogen receptor alpha signaling (AID 588513; active = well fitted curve in the direction sought with a large enough effect in the signal ratio, with a control signal flat, not every such curve was filed as active; inconclusive = small, poorly fitted or top-dose-only effect, or effect the other way, or a change in a side signal; inactive = no such curve, though single readings can be large or run the other way; the % refers to the signal ratio; also: potency is read from the fitted curve at half-maximal effect). The following applies: ER-alpha-UAS-bla HEK293, beta-lactamase ratio, antagonist mode; series mostly up to 76.9 µM. In short, it runs like this: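 Fluorescence from CCF4 substrate after 2 h at room temperature gave reporter activity; cells had been exposed to compound and 0.5nM 17-beta-estradiol for 18 h at 37 C. Hill-equation fitting yielded IC50 and maximal response.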

For assay [3], the target named is Vitamin D3 receptor (Homo sapiens) (UniProt P11473). As to the kind of experiment: qHTS assay for small molecule antagonists of vitamin D receptor signaling (AID 588541; calls by dose curve; also: potency is read from the fitted curve at half-maximal effect). The conditions noted are these: HEK293T VDR-UAS-bla, beta-lactamase ratio, antagonist mode; series mostly up to 76.7 µM. In short, it runs like this:
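Antagonist-mode beta-lactamase reporter assay: HEK293T VDR-UAS-bla cells were exposed to titrated compound alongside 1-alpha,25-dihydroxyvitamin D3 at 3 nM final for 16 h. Values were normalized to the 50 nM agonist control and DMSO basal, with IC50 and efficacy from Hill equation fits.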

In assay [4] the target is Voltage-gated inwardly rectifying potassium channel KCNH2 (Homo sapiens) (UniProt Q12809). As to the kind of experiment: qHTS Assay for Small Molecule Inhibitors of the Human hERG Channel Activity (AID 588834).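 Also: top concentration of the series differs between compounds; % is scaled to controls: 0 for no effect and ±100 for the full control effect; lower thallium flux fluorescence means stronger hERG block; nearly all actives have a fitted effect of over 50% in size.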 The following applies: U2OS BacMam hERG, FluxOR thallium flux fluorescence; series mostly up to 46.1 µM. In short, it runs like this:
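Step 1: BacMam hERG transduction of U2OS, 4 hrs RT. Step 2: overnight 37 °C, plate 2000 cells/well, 4 hr. Step 3: FluxOR load, compound 10 min, stimulate, read fluorescence.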

The nature of assay [5]: qHTS assay for small molecule disruptors of the mitochondrial membrane potential - 1 hr assay (AID 651754; calls by dose curve; also: potency is read from the fitted curve at half-maximal effect; nearly all actives have a fitted effect of over 35% in size). In short, it runs like this: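 Loss of mitochondrial potential shifts the cationic dye from red mitochondrial aggregates to green cytoplasmic monomers. Cells (HepG2) are treated with compound for 1 hr before a 30 min dye incubation at 37C.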
Assay [6] can be described thus: qHTS assay for small molecule disruptors of the mitochondrial membrane potential - 5 hr assay (AID 651755; calls by dose curve; also: potency is read from the fitted curve at half-maximal effect; nearly all actives have a fitted effect of over 40% in size). The following applies: JC-1-type ratio dye. In short, it runs like this:
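Membrane-potential dye readout: red aggregate (540 ex/590 em) versus green monomer (490 ex/535 em) fluorescence after 30 min dye loading, following 5 hr compound exposure at 37C of overnight-plated HepG2 cells.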

Assay [7] is described as follows: qHTS assay for environmental chemicals that activate the Aryl hydrocarbon Receptor (AhR) signaling pathway (AID 651777). Also: % of control where 0% means no effect; nearly all actives have a fitted effect of over 15% in size. The following applies: 1A2-DRE human hepatoma cells, luciferase, 24 h; stronger effect = higher value. In short, it runs like this:
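Quantitative HTS in stably transfected human liver-derived cells whose luciferase gene sits downstream of the CYP1A2 promoter and dioxin response element. After 24 hr exposure at 37 C, One-Glo luminescence was measured.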

The target in assay [8] is Peroxisome proliferator-activated receptor alpha (Homo sapiens) (UniProt Q07869). Nature of the assay: qHTS assay for small molecule agonists of the peroxisome proliferator-activated receptor alpha (PPARalpha) signaling pathway (AID 651778). Also: % of control where 0% means no effect. The following applies: PathHunter PPARalpha complementation, chemiluminescence, 6 h; stronger effect = higher value. In short, it runs like this: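 Chemiluminescence from complemented enzyme reported PPARalpha activation in cells after 6 hr of compound treatment at 37 C. The detection reagent was incubated for 60 min at room temperature, and compounds were scored as agonists.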

Assay [9] addresses Nuclear receptor ROR-gamma (Homo sapiens) (UniProt P51449). Nature of the assay: qHTS assay for small molecule antagonists of the retinoid-related orphan receptor gamma (ROR-gamma) signaling pathway (AID 651802). Also: potency is read from the fitted curve at half-maximal effect; nearly all actives have a fitted effect of over 60% in size. The conditions noted are these: ROR-gamma antagonist cell reporter assay. In short, it runs like this:
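Steps: cells dispensed; compound or DMSO transferred by pin tool; doxycycline added to induce the ROR response element-driven luciferase; plates held 16hr at 37C; ONE-Glo added and luminescence measured.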

A short description of assay [10]: qHTS assay for small molecule antagonists of the retinoid-related orphan receptor gamma (ROR-gamma) signaling pathway - cell viability counter screen (AID 720652; active = well fitted curve in the direction sought with a large enough effect in the repeat runs; inconclusive = weak or mixed curves; inactive = no such curve, though single readings can be large; an effect the other way counts as inactive or inconclusive;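 also: potency is read from the fitted curve at half-maximal effect; compound exposure lasted 16 hr before ATP read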). The conditions noted are these: RORgamma reporter cell line viability counter screen. In short, it runs like this: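 Steps: seed CHO cells bearing TET-inducible ROR and ROR response element-luciferase; rest 5 hr at 37 C; add compound, then doxycycline; incubate 16 hr; add CellTiter-Glo and read luminescence as ATP-based viability.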

Assay [11] in a line: qHTS assay for small molecule agonists of the antioxidant response element (ARE) signaling pathway measured by Nrf2-dependant transcriptional activity - cell viability counter screen (AID 720653; active = well fitted curve in the direction sought with a large enough effect in the repeat runs; inconclusive = weak or mixed curves; inactive = no such curve, though single readings can be large; an effect the other way counts as inactive or inconclusive; also: potency is read from the fitted curve at half-maximal effect). The following applies: ARE-bla HepG2 viability, CellTiter-Glo ATP luminescence, 16 h; max response: stronger effect = lower value. In short, it runs like this:
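Cytotoxicity counter screen: intracellular ATP quantified by CellTiter-Glo luminescence in the same ARE-bla HepG2 plates, after 16 h compound exposure and a 2 h beta-lactamase substrate step.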

Assay [12] in a line: qHTS assay for cell viability of HEK293 cells (AID 743288). Also: potency is read from the fitted curve at half-maximal effect; nearly all actives have a fitted effect of over 50% in size. The following applies: ATP luminescence (CellTiter-Glo), 18 h; max response: stronger effect = lower value. In short, it runs like this: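 Viable-cell counts were inferred from luciferase-based ATP content in HEK293 cells seeded at 2,000/well, pre-incubated ≥5 h, then dosed with DMSO-solubilised compounds for 18 h at 37 C.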

Assay [13] is described as follows: qHTS assay for cell viability of the p53RE-bla HCT-116 cell line (AID 743292). Also: potency is read from the fitted curve at half-maximal effect; nearly all actives have a fitted effect of over 55% in size. The following applies: p53RE-bla HCT-116 viability, ATP luminescence, 16 h; series mostly up to 95 µM. In short, it runs like this:
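Viability of compound-treated p53RE-bla HCT-116 cells is taken from ATP-dependent luciferase luminescence. Treatment lasts 16 h at 37 C after a 5 h settling period; detection follows 30 min at room temperature.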

Assay [14] has as its target Furin (Homo sapiens) (UniProt P09958). As to the kind of experiment: Furin counterscreen qHTS for Zika virus inhibitors (AID 1347149).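 Also: purified recombinant full-length human furin enzyme at 5 nM; fluorescence gain from furin cutting a BOC-RVRR-AMC peptide substrate over 15 min; top concentration of the series differs between compounds; plate controls were no-inhibitor control for no effect and no-enzyme control for full effect; nearly all actives have a fitted effect of over 70% in size.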 The following applies: furin enzymatic counterscreen, fluorogenic substrate; series mostly up to 114 µM. In short, it runs like this: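 Counterscreen measures cleavage of 2 microM BOC-RVRR-AMC, below its ~15 microM Km, by 5 nM full-length human furin at pH 7.0 after a 15-min compound preincubation. Inhibition derives from the 15-min fluorescence increase at 37C.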

Assay [15] can be described thus: ZIKV-mCherry secondary qHTS for Zika virus inhibitors (AID 1347158). Also: top concentration of the series differs between compounds. The conditions noted are these: Vero cells, ZIKV-mCherry infection imaging, 48-72 h; series mostly up to 49.2 µM. In short, it runs like this: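 Compounds were tested in Vero monkey kidney cells infected with recombinant mCherry-expressing Zika virus at MOI 1 for 48-72 h at 37 °C. Fixed cells were nuclear-stained and imaged, and infection rate was taken as the fraction of mCherry-positive cells.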

The subject of assay [16] is Zika virus NS2B-NS3 protease (linked). As to the kind of experiment: 384 well plate NINDS AMC confirmatory qHTS for Zika virus inhibitors (AID 1347163). Also: potency is read from the fitted curve at half-maximal effect; nearly all actives have a fitted effect of over 50% in size. The conditions noted are these: Recombinant NS2B-NS3 protease, Ac-VKTGKR-AMC fluorescence; series mostly up to 1 mM. In short, it runs like this: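 Fluorescence at 355/460 nm was read after 25 minutes of cleavage of 30 microM Ac-VKTGKR-AMC at room temperature, in the dark. Before substrate addition, compounds (up to 1 mM final) sat ~15 minutes with 5, 30 or 60 nM linked protease. Signals were normalized to no-enzyme and no-inhibitor wells.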

The subject of assay [17] is Zika virus NS2B-NS3 protease (linked construct). As to the kind of experiment: 384 well plate NINDS Rhodamine confirmatory qHTS for Zika virus inhibitors (AID 1347164). Also: potency is read from the fitted curve at half-maximal effect; nearly all actives have a fitted effect of over 65% in size. The following applies: rhodamine-110 peptide substrate fluorescence; series mostly up to 1 mM. In short, it runs like this: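 Enzyme (final 5/30/60 nM) + cpd (DMSO), ~15 min; add Ac-LKRR-Rd 10 microM final; 25 min RT, dark; FI ex 485/em 538; normalized to no-enzyme, no-inhibitor ctrls; aprotinin intraplate ctrl.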

Assay [18] in a line: HepG2 cells viability qHTS for Zika virus inhibitors (AID 1347168). Also: potency is read from the fitted curve at half-maximal effect. The conditions noted are these: Zika counter-screen; series mostly up to 45.9 µM. In short, it runs like this:
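Luminescent ATP readout (CellTiter Glo) after 30 min at 37 degrees C gives viability; cells in DMEM + 4% FBS were treated 24 to 48 hours with compound, following overnight attachment.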

Assay [19] in a line: Tertiary RLuc qRT-PCR qHTS assay for Zika virus inhibitors (AID 1347169). Also: potency is read from the fitted curve at half-maximal effect; nearly all actives have a fitted effect of over 55% in size. The following applies: infected Vero cells, reporter luminescence, 48-72 h; series mostly up to 1.74 µM. In short, it runs like this:
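Vero, 1,000 cells/well, o/n 37 C; cpd pinned in DMSO; ZIKV-RLuc Cambodian, MOI 1-2, 48-72 h 37 C; live-cell RLuc substrate, lum read at 1-1.5 h.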

Assay [20] is described as follows: qHTS assay for small molecule activators of the human pregnane X receptor (PXR) signaling pathway (AID 720659; call rule not given here; also: 0% is about no effect). The following applies: DPX-2 HepG2 CYP3A4-luciferase, 24 h; series mostly up to 92.3 µM.

The structures appear in SMILES notation. Unmarked numbers belong to inactive results. Calls of active or inactive are those of the source. Unless noted, calls follow the shape of the dose curve; as a rule, active = well fitted curve in the direction sought with a large enough effect; inconclusive = small, poorly fitted or top-dose-only effect, or another doubt; inactive = no such curve, though single readings can be large; an effect the other way counts as inactive or inconclusive.

Chain of Furin (Homo sapiens) (P09958 whole entry, looked up): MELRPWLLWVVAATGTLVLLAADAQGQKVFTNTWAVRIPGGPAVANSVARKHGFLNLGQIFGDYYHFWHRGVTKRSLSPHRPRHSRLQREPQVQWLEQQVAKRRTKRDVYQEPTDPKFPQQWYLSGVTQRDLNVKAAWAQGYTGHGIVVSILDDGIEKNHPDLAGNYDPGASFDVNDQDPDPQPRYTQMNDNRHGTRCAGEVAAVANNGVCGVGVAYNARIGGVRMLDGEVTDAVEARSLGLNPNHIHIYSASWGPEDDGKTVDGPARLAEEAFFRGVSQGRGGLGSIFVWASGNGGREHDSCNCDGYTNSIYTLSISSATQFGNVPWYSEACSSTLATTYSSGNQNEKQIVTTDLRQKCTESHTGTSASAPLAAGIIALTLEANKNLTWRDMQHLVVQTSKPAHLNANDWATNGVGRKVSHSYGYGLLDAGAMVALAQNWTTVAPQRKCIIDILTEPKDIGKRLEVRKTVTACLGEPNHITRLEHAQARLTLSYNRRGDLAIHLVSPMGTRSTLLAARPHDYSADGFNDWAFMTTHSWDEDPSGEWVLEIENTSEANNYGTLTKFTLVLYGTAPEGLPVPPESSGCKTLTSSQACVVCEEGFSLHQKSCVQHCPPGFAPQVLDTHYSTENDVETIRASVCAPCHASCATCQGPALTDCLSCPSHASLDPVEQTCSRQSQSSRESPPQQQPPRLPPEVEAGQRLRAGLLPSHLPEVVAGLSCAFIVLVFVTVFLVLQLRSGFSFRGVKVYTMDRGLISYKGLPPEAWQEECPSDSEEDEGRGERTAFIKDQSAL
Chain of Voltage-gated inwardly rectifying potassium channel KCNH2 (Homo sapiens) (Q12809 whole entry, looked up): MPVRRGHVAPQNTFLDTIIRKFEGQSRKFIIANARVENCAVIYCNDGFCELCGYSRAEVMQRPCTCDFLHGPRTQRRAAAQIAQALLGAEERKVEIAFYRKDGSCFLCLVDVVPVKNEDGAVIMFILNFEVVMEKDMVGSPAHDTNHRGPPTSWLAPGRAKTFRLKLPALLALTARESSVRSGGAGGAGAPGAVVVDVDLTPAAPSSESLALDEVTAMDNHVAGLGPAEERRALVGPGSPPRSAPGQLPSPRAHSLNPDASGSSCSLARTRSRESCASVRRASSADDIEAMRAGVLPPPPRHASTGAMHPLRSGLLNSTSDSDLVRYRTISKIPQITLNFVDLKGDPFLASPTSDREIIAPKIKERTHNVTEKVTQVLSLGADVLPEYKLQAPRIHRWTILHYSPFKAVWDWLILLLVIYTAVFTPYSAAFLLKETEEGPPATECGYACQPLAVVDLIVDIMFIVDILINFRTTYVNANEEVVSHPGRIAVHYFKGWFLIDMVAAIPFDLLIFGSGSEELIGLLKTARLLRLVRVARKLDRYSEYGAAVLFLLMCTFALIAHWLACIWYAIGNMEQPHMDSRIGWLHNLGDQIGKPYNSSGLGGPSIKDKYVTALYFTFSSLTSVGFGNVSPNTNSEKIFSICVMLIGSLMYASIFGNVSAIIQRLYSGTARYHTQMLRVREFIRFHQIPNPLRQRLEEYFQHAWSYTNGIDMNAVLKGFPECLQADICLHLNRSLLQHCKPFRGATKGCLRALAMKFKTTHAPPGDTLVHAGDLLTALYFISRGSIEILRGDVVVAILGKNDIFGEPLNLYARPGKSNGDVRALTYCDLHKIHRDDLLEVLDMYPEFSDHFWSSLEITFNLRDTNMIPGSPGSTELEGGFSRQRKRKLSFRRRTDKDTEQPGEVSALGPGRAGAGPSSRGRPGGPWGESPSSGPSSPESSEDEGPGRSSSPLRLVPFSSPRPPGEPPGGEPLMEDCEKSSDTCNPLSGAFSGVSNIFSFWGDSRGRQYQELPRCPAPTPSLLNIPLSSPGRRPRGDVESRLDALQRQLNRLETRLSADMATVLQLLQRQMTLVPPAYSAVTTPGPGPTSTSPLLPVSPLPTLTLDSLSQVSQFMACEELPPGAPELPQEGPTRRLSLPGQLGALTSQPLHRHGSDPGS
Chain of Estrogen receptor (Homo sapiens) (P03372 whole entry, looked up): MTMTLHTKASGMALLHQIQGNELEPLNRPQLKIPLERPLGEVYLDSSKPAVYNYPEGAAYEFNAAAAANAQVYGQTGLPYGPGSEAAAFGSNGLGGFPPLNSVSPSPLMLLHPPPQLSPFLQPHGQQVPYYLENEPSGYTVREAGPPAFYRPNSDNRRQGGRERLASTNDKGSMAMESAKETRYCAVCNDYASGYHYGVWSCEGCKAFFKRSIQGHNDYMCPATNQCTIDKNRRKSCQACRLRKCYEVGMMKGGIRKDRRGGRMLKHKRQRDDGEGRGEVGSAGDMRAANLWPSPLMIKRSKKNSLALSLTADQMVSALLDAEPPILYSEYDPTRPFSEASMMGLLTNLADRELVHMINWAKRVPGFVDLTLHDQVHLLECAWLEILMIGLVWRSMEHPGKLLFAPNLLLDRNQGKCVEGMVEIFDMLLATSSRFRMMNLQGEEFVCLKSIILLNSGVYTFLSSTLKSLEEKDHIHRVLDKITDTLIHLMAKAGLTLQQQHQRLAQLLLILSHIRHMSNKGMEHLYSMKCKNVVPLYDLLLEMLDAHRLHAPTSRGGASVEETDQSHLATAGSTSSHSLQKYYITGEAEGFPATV
Chain of Peroxisome proliferator-activated receptor alpha (Homo sapiens) (Q07869 whole entry, looked up): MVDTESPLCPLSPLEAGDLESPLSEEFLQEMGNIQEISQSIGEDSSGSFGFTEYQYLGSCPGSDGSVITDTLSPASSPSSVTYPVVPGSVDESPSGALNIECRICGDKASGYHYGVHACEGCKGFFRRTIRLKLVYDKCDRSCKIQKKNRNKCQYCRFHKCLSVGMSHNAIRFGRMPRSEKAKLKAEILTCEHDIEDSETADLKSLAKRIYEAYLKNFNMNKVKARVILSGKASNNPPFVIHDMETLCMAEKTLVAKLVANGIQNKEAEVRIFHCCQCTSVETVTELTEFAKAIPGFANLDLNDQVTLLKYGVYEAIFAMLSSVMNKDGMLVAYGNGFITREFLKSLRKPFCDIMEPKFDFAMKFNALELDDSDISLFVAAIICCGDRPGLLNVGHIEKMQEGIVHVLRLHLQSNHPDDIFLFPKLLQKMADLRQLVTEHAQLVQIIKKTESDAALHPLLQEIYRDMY
Chain of Nuclear receptor ROR-gamma (Homo sapiens) (P51449 whole entry, looked up): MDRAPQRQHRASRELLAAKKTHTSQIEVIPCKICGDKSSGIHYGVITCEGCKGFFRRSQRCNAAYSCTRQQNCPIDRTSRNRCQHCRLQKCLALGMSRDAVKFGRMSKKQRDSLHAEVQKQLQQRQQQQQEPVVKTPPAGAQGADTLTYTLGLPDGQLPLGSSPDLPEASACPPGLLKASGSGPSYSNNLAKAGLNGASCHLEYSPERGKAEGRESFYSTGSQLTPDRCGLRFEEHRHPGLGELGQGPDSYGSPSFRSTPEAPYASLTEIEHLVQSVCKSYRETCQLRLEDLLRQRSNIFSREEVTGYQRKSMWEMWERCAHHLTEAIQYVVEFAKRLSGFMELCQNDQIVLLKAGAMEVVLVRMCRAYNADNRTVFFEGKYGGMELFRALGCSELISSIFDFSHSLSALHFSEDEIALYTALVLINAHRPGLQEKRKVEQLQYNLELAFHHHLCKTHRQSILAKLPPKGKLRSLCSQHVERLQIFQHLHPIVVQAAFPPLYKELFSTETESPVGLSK
Chain of Vitamin D3 receptor (Homo sapiens) (P11473 whole entry, looked up): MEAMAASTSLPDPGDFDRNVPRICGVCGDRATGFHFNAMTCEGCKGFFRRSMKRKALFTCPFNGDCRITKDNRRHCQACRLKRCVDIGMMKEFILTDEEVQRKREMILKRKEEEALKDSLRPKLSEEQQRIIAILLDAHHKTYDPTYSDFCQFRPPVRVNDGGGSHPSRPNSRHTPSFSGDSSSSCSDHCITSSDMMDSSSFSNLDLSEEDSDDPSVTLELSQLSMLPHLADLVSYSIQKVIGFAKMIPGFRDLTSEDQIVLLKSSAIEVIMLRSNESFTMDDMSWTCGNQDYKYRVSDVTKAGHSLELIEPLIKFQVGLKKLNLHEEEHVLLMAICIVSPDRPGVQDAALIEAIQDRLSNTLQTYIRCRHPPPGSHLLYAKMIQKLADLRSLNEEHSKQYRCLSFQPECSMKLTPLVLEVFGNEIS

Consider `O=C1c2c(O)ccc([N+](=O)[O-])c2C(=O)c2c([N+](=O)[O-])ccc(O)c21`, for which the Potency is 39.8 µM (active) in assay [1]; 14.1 µM [inconclusive] (active) in assay [2]; 22.4 µM (active) in assay [3]; 5.31 µM (active) in assay [5]; 3.76 µM (active) in [6]; 16.8 µM (active) in assay [9]. For the same compound, the Potency was 33.5 µM (active) in assay [10]; 20 µM (active) in assay [11]; 39.8 µM (active) in assay [12]; 39.8 µM (active) in assay [13]; 100 µM (active) in assay [16]; 70.8 µM (active) in assay [17]. The Potency in assay [18] is 42.6 µM (active); in assay [19], 13.5 µM (active). Also, the Potency result in [4], in assay [14] and in assay [15] was “inactive” each time. Also, the activation in [7] was 5.47%. In assay [8], the max response was -6.07%. Also, the result in assay [20] was inactive.

(Values after PubChem BioAssay (NCATS).)
